Source: PubChem (National Center for Advancing Translational Sciences (NCATS))
HPGD block – blocks human HPGD enzyme activity; P15428; purified HPGD, NADH fluorescence kinetic, PGE2 substrate; Potency, µM, for inactives: top-dose activity change, negative = inhibition, actives largely listed as inhibitors; 150,000 tested, 4.3% active; AID 894; active = well fitted inhibition curve with a large enough effect, not every such curve was filed as active; inconclusive = small, poorly fitted or top-dose-only effect, or another doubt; inactive = no such curve, though single readings can be large or run the other way; note: potency is the fitted concentration of half-maximal effect; % is set by controls: 0 for no effect and ±100 for the full control effect
Target sequence (P15428 whole entry, looked up): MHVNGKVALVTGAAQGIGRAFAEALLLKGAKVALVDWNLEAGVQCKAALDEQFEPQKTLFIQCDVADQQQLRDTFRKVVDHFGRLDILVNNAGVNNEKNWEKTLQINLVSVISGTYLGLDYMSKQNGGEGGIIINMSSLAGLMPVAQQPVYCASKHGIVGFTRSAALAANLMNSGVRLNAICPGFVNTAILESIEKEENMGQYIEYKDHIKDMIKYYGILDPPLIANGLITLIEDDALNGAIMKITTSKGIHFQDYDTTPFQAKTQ
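NADH formation kinetics: reaction with 30 uM PGE2 and 1 mM NAD+ (final), 20 nM enzyme, Tris-HCl pH 8 with Tween 20, after 15 min compound preincubation at room temperature. Fluorescence change, last versus first of five reads.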
IMPase cell inh – cell-permeable inhibitors of inositol monophosphatase (IMPase) | P97697 | CHO-M1 cells, IP1 accumulation, HTRF TR-FRET ratio | inhibition (IP1 accumulation), % at 46.1 µM | 120,000 tested, under 10 active; active = well fitted curve in the direction sought with a large enough effect in the signal ratio, not every such curve was filed as active; inconclusive = small, poorly fitted or top-dose-only effect, or a change in a side signal; inactive = no such curve, though single readings can be large or run the other way; the % refers to the signal ratio;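 note: cells stimulated with carbachol in lithium chloride buffer; plate controls were DMSO basal wells for no effect and reference inhibitor wells for full effect; higher means more IMPase inhibition seen as more IP1 and lower FRET ratio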
Target sequence (P97697 whole entry, looked up): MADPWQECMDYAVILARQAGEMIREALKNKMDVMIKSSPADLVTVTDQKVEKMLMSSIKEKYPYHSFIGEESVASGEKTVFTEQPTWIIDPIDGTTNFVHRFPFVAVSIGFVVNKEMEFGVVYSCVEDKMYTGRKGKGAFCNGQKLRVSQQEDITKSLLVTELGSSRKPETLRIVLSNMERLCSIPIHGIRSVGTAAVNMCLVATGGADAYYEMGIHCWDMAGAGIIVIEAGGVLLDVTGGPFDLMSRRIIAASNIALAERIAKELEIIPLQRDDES
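Elevated IP1 in lysates lowers TR-FRET signal (665/620 ratio and 620 channel reported). Cells were CHO-M1, given carbachol (50 uM as added) plus 50mM LiCl, pH 7.4, 30 min, 37C; compounds titrated up to 46 uM; AC50 by Hill equation.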
HTT aggregate – reduces HttQ103-GFP aggregates in PC12 cells. PC12 HttQ103-GFP aggregates, Acumen cytometry, 40 h. Potency, µM (top dose mostly 46.1 µM), without a hit: top-dose activity change, negative = inhibition, most hits filed as inhibitors. 220,000 tested, 1.1% active. AID 1688; note: potency is the fitted concentration of half-maximal effect; % is set by controls: 0 for no effect and ±100 for the full control effect; nearly all actives have a fitted effect of over 60% in size
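Steps: seed 1500 PC12 HTTQ103-GFP cells/well; add tebufenozide, 100 nM final; add compound titration; add ATPLite reagent; quantify GFP aggregates by laser scanning cytometry.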
HTT cytoprotect – Huntington cell model cytoprotection by ATP luminescence; 230,000 tested, 0.14% active; PC12 HTT-Q103 induced, cytoprotection, ATP luminescence, 40 h; AID 1471; Potency, µM (titrated, usually from 56.4 µM), for the others: cytoprotection (ATP increase), hits mostly activators; note: potency is the fitted concentration of half-maximal effect; % of control where 0% means no effect; nearly all actives have a fitted effect of over 45% in size
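Compounds added alongside 100 nM tebufenozide, which induces toxic Q103 huntingtin exon 1-GFP in stable PC12 cells; surviving cells quantified by luminescent ATP measurement. Medium: phenol red-free DMEM, 5% equine and 5% calf serum.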
IMPase Li inh – cell-permeable IMPase inhibitors with lithium potentiation; CHO-M1 cells, IP1 TR-FRET (IP-One), carbachol + lithium; Potency, µM (doses to about 59.4 µM), for inactives: top-dose activity, negative = IMPase inhibition, actives largely listed as inhibitors; 210,000 tested, 0.35% active;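 note: IP1 builds up when IMPase is blocked and the TR-FRET signal falls; potency is the fitted concentration of half-maximal effect; plate controls were basal vehicle for no effect and high inhibitor control for full effect; nearly all actives have a fitted effect of over 50% in size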
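Readout is a homogeneous TR-FRET IP1 immunoassay (Ex 320, Em 665 and 620), where raised cytosolic IP1 lowers signal. Cells were CHO-M1 treated 30 min at 37C with test compounds plus a little lithium; AC50 values came from Hill-equation fitting.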
ALDH1A1 inh – inhibitors of human aldehyde dehydrogenase 1A1; 220,000 tested, 7.3% active; Potency, µM (highest dose often 75.3 µM), without a hit: at the highest dose activity, negative = inhibition, usual class: inhibitors; AID 1030; Purified ALDH1A1, NADH fluorescence, propionaldehyde substrate; P00352; active = well fitted inhibition curve with a large enough effect, not every such curve was filed as active; inconclusive = small, poorly fitted or top-dose-only effect, or another doubt; inactive = no such curve, though single readings can be large or run the other way;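 note: potency is the fitted concentration of half-maximal effect; plate controls were no enzyme wells and a reference inhibitor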
The depositor's hits bear a star; ? = inconclusive; nt = no result given; ! = not confirmed by another sample; [ ] = another dose, or the depositor's remark. Rows were chosen to be rich in hits. Some 9.4% of all compounds tested hit in one or more screens of this group. Unless noted, calls come from the whole dose curve; as a rule, active = well fitted curve in the direction sought with a large enough effect; inconclusive = small, poorly fitted or top-dose-only effect, or another doubt; inactive = no such curve, though single readings can be large; an effect the other way counts as inactive or inconclusive.

SMILES | HPGD block | IMPase cell inh | HTT aggregate | HTT cytoprotect | IMPase Li inh | ALDH1A1 inh
O=C(Nc1ccccc1)c1cc([N+](=O)[O-])ccc1N1CCNCC1 | nt | nt | 0%[9.22 µM] | -4%[1.9 µM] | 4% | 4%
O=S(=O)(O)F | -23% | nt | nt | -1% | -2% | -82%
c1csc(CN2CC[C@@]3(CCCNC3)C2)n1 | -13% | nt | nt | ? | 5% | 22µM*
Cc1nc2cc([N+](=O)[O-])ccc2c(=O)n1-c1ccccc1[N+](=O)[O-] | nt | nt | 10%[9.22 µM] | 14%[10 µM] | 5% | 32µM*
CCC(C)n1c(O)c(C(c2ccccn2)c2c(O)n(C(C)CC)c(=S)[nH]c2=O)c(=O)[nH]c1=S (stereo not given) | 32µM* | -3 | -11% | -1%[10 µM] | ? | 7.1µM*
C[C@H]1CCC/C=C/C2C[C@H](O)C[C@H]2[C@H](O)/C=C/C(=O)O1 (stereo not given in full) | 2% | nt | nt | -162% | -1% | -6%
COc1ccc(CC(=O)NC(=S)NNC(=O)COc2c(C)cccc2C)cc1 | -16% | nt | -3% | nt | -4% | ?
COC(=O)[C@H]1[C@@H](c2ccccc2)[C@@]2(c3ccccc3)Oc3ccccc3[C@@]1(O)[C@@H]2O | nt | nt | nt | -7%[10 µM] | nt | 2%[13.5 µM]
Nc1nonc1C(=O)N/N=C/c1ccc([N+](=O)[O-])o1 | nt | nt | 19% | nt | 5% | 13µM*
O=C(O)c1cc(O)c(O)c(O)c1 | 7.1µM*! | nt | 10% | -346% | -20% | 2µM*
CNC[C@H](O)c1ccc(OC(=O)C(C)(C)C)c(OC(=O)C(C)(C)C)c1 | 4% | 0[20.6 µM] | 2%[20.6 µM] | -6%[40.3 µM] | 6% | 26%[20.9 µM]
CC(=NCc1cccnc1)c1c(O)n(-c2ccccc2)c(=O)[nH]c1=O | -3% | -2 | -1% | -16% | -1%[38.3 µM] | -2%
Cc1cnc[nH]1 | -14% | nt | nt | -4% | -8% | 0.28µM*
O=C1C=CC(=O)c2c(O)cccc21 | 14µM* | nt | nt | -72% | 1% | 13µM*
CC1CN=C(Nc2ccc(F)c(Cl)c2)S1 (stereo not given) | nt | nt | 2%[9.22 µM] | -6%[10 µM] | nt | nt
c1ccc(N2CCCC3(CCNCC3)C2)nc1 | -29% | nt | nt | 20% | 8% | ?
O=c1c(O)c(-c2ccc(O)c(O)c2)oc2c(O)c(O)cc(O)c12 | 18µM* | nt | nt | -75% | 43% | 35µM*
CC1CC(=O)O1 (stereo not given) | -1% | nt | nt | -45% | -15% | 9%
Cc1ccccc1N1C(=O)NC(=O)/C(=C\c2ccc3c(c2)CCCN3Cc2ccccc2)C1=O | 1.8µM* | nt | -21% | -9%[10 µM] | 12% | ?
Cc1cc(C)c(Cn2c(C(=O)O)c(C=O)c3ccccc32)c(C)c1 | nt | nt | 17% | -40% | 7% | 14µM*
Fc1ccc2c(c1)nnn2C1CCN(Cc2nnnn2C2CCCCC2)CC1 | -12% | 0 | 11% | -5% | 30%[38.3 µM] | 13µM*
CC1CCN(CC(=O)c2ccccc2Cl)CC1 | -6% | 1 | 0% | 0%[10 µM] | 9% | ?
CC(=O)[C@H]1CC[C@H]2[C@@H]3CCC4=CC(=O)CC[C@]4(C)[C@H]3CC[C@]12C | 0% | 12 | -21% | 1%[1.9 µM] | 6% | 11µM*!
CCOC(=O)c1c(-n2c(C)cc(C=C3C(=O)NC(=S)NC3=O)c2C)sc2c1CCCC2 | 3.5µM* | 14 | ? | -1%[10 µM] | 13% | 7.9µM*
COc1cc(CN2C(=O)NC(=O)C3(Cc4cc(C)ccc4N(C)C3)C2=O)cc(OC)c1 (stereo not given) | -18% | 5 | -20% | -6%[0.074 µM] | 14%[38.3 µM] | ?
Cc1ccc(CC2C(=O)N(C)C(=O)N(C)C2=O)s1 | ? | -4 | 29% | -3%[10 µM] | 22%[38.3 µM] | 20µM*
